Laboratory results reported in PubChem BioAssay AID1159580 (chemical genetic matrix, 2015).
Among all 5,500 compounds or so, about 2,000 (36%) were called active. Not shown: some 18% with an inconclusive outcome. Cut-off read from the data, not from the text of the source: active = normalized growth mostly below about 0.91 (no sharp cut-off); inconclusive = no clear call, values can overlap the other calls; inactive = mostly above about 0.92. Some of the results follow.

Experiment: chemical genetic growth profiling, strain panel (AID 1159580);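 note: tested at 20 µM; growth read once vehicle control cultures reached saturation at 30 °C; 1 = growth at the plate median or of vehicle wells; lower values mean less growth of the strain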
Details: S. cerevisiae deletion strains, growth OD
[1] = locus YAL013W, strain DEP1, stronger effect = lower value
[2] = locus YBR229C, strain ROT2, stronger effect = lower value
[3] = locus YDL101C, strain DUN1, stronger effect = lower value
[4] = locus YDL134C, strain PPH21, stronger effect = lower value
[5] = locus YDR150W, strain NUM1, stronger effect = lower value
[6] = locus YEL061C, strain CIN8, stronger effect = lower value
[7] = locus YGR078C, strain PAC10, stronger effect = lower value
[8] = locus YHR030C, strain SLT2, stronger effect = lower value
[9] = locus YHR087W, strain rtc3, stronger effect = lower value
[10] = locus YJR043C, strain POL32, stronger effect = lower value
[11] = locus YJR075W, strain HOC1, stronger effect = lower value
[12] = locus YLR039C, strain RIC1, stronger effect = lower value
[13] = locus YLR058C, strain SHM2 (second series), stronger effect = lower value
[14] = locus YLR085C, strain ARP6, stronger effect = lower value
[15] = locus YLR262C, strain YPT6, stronger effect = lower value
[16] = locus YML094W, strain GIM5, stronger effect = lower value
[17] = locus YMR219W, strain ESC1, stronger effect = lower value
[18] = locus YMR263W, strain SAP30, stronger effect = lower value
[19] = locus YNL153C, strain GIM3, stronger effect = lower value
[20] = locus YNL298W, strain CLA4 (second series), stronger effect = lower value
[21] = locus YNL322C, strain KRE1, stronger effect = lower value
[22] = locus YNR030W, strain Alg12, stronger effect = lower value
[23] = locus YOL006C, strain TOP1, stronger effect = lower value
[24] = locus YPL055C, strain LGE1, stronger effect = lower value
[25] = locus YPL241C, strain CIN2, stronger effect = lower value
[26] = locus YPR135W, strain CTF4, stronger effect = lower value
[27] = locus YJL187C, strain SWE1, stronger effect = lower value

Measured: normalized growth

COC(=O)/C(=C/N(C)C)Sc1cc(C)c(Cl)cc1Cl
active: [8] 0.296 | locus YKL190W, strain CNB1, stronger effect = lower value 0.91 | [12] 0.622 | [15] 0.587 | [21] 0.933
inactive: [1] 0.945 | [2] 0.968 | [3] 1.01 | [4] 0.983 | [5] 0.958 | [6] 0.951 | [7] 0.979 | [9] 0.939 | [10] 0.983 | [11] 0.935 | [13] 0.939 | [14] 0.91 | [16] 0.914 | [17] 0.959 | [18] 0.946 | [19] 0.992 | [20] 0.925 | [22] 0.942 | [23] 0.978 | [24] 0.922 | [25] 0.947 | [26] 0.747

CC(C)(C)c1ccc(-c2nc(-c3cc(C(C)(C)C)c(O)c(C(C)(C)C)c3)cs2)cc1
inactive: [1] 1.01 | [2] 1 | locus YCL061C, strain MRC1, stronger effect = lower value 1.03 | [3] 1.02 | [4] 1.02 | [5] 0.912 | [6] 1.03 | [7] 1.02 | [8] 1.09 | [9] 1.01 | [27] 1.01 | [10] 1.01 | [11] 1.03 | [12] 1.08 | [13] 1.01 | [14] 1.21 | [15] 1.04 | [16] 1.03 | [17] 1.01 | [18] 0.947 | [19] 0.988 | [20] 1.05 | [21] 1.01 | [22] 1.03 | [24] 1.17 | [25] 1.13 | [26] 1.07

Cc1ccc(-c2csc(-c3ccc(Cl)cc3)n2)c(C)c1
inactive: [1] 0.979 | [2] 0.978 | [3] 0.968 | [5] 0.987 | [6] 0.914 | [7] 0.989 | [9] 0.956 | [27] 0.994 | [10] 0.994 | [11] 1.01 | [12] 0.926 | [13] 0.988 | [15] 0.952 | [16] 0.9 | [17] 0.998 | [18] 1.01 | [19] 1.01 | [20] 0.908 | [21] 0.987 | [22] 0.949 | [24] 0.968 | [25] 1.1 | [26] 0.772
active: [8] 0.611 | [14] 0.753 | [23] 0.686

Cc1ccc2nc(-c3ccc(Cl)cc3)cn2c1
inactive: locus YAR019C, strain CDC15, stronger effect = lower value 0.961 | locus YBL105C, strain PKC1, stronger effect = lower value 0.97 | locus YBR135W, strain CKS1, stronger effect = lower value 0.968 | locus YBR136W, strain MEC1, stronger effect = lower value 0.968 | locus YBR160W, strain CDC28, stronger effect = lower value 0.954 | locus YDL017W, strain CDC7, stronger effect = lower value 0.964 | locus YDL028C, strain MPS1, stronger effect = lower value 0.974 | [3] 0.969 | locus YDL108W, strain KIN28, stronger effect = lower value 0.971 | locus YDL132W, strain cdc53, stronger effect = lower value 0.962 | locus YDL214C, strain PRR2, stronger effect = lower value 0.95 | locus YDR052C, strain DBF4, stronger effect = lower value 0.972 | locus YDR054C, strain cdc34, stronger effect = lower value 0.949 | locus YDR226W, strain ADK1, stronger effect = lower value 0.959 | locus YDR477W, strain SNF1, stronger effect = lower value 0.933 | locus YER123W, strain YCK3, stronger effect = lower value 0.89 | locus YER133W, strain GLC7, stronger effect = lower value 0.923 | locus YFL009W, strain cdc4, stronger effect = lower value 0.967 | locus YFL029C, strain CAK1, stronger effect = lower value 0.956 | locus YFR003C, strain YPI1, stronger effect = lower value 0.97 | locus YFR019W, strain FAB1, stronger effect = lower value 0.944 | locus YFR028C, strain CDC14, stronger effect = lower value 0.958 | locus YGR040W, strain KSS1, stronger effect = lower value 0.911 | locus YGR052W, strain FMP48, stronger effect = lower value 0.974 | locus YGR092W, strain DBF2, stronger effect = lower value 0.903 | [8] 0.889 | locus YHR079C, strain IRE1, stronger effect = lower value 0.936 | locus YHR082C, strain KSP1, stronger effect = lower value 1 | locus YHR205W, strain SCH9, stronger effect = lower value 0.966 | locus YIL147C, strain SLN1, stronger effect = lower value 0.975 | locus YJL095W, strain BCK1, stronger effect = lower value 0.948 | locus YJL128C, strain PBS2, stronger effect = lower value 0.966 | locus YJL157C, strain FAR1, stronger effect = lower value 0.92 | locus YJR016C, strain ILV3, stronger effect = lower value 0.97 | locus YJR066W, strain TOR1 (second series), stronger effect = lower value 0.937 | locus YJR066W, strain TOR1, stronger effect = lower value 0.953 | locus YKL048C, strain ELM1, stronger effect = lower value 0.956 | locus YKL067W, strain YNK1, stronger effect = lower value 0.936 | locus YKL101W, strain HSL1, stronger effect = lower value 0.953 | locus YKL193C, strain SDS22, stronger effect = lower value 0.961 | locus YKL203C, strain TOR2, stronger effect = lower value 0.97 | locus YLR113W, strain HOG1, stronger effect = lower value 0.906 | locus YLR133W, strain CKI1, stronger effect = lower value 0.953 | locus YLR403W, strain SFP1, stronger effect = lower value 0.93 | locus YML070W, strain DAK1, stronger effect = lower value 0.91 | locus YMR001C, strain CDC5, stronger effect = lower value 0.965 | locus YMR205C, strain PFK2 (second series), stronger effect = lower value 0.952 | locus YMR277W, strain FCP1, stronger effect = lower value 0.961 | locus YNL006W, strain LST8, stronger effect = lower value 0.962 | locus YNL020C, strain ARK1, stronger effect = lower value 0.946 | locus YNL161W, strain CBK1, stronger effect = lower value 0.961 | locus YNL183C, strain NPR1, stronger effect = lower value 0.928 | locus YNL207W, strain RIO2, stronger effect = lower value 0.97 | locus YNL222W, strain SSU72, stronger effect = lower value 0.958 | locus YNL307C, strain MCK1 (second series), stronger effect = lower value 0.907 | locus YOL078W, strain AVO1, stronger effect = lower value 0.97 | locus YOL136C, strain PFK27, stronger effect = lower value 0.921 | locus YOR061W, strain CKA2, stronger effect = lower value 0.948 | locus YOR119C, strain RIO1, stronger effect = lower value 0.982 | locus YOR231W, strain MKK1, stronger effect = lower value 0.884 | locus YOR329C, strain SCD5, stronger effect = lower value 0.969 | locus YPL031C, strain PHO85, stronger effect = lower value 0.949 | locus YPL153C, strain RAD53, stronger effect = lower value 0.899 | locus YPL204W, strain HRR25, stronger effect = lower value 0.9 | locus YPL209C, strain IPL1, stronger effect = lower value 0.959 | locus YPL256C, strain CLN2, stronger effect = lower value 0.909 | locus YPR025C, strain CCL1, stronger effect = lower value 0.969 | locus YPR106W, strain ISR1, stronger effect = lower value 0.964 | locus YPR111W, strain DBF20, stronger effect = lower value 0.96 | strain NNK1, stronger effect = lower value 0.986 | strain TSCII, stronger effect = lower value 0.959
